# According to the supplement of paper PMC9694430:
# Key:
# Assay in all cases: thermal shift delta Tm vs DMSO control; higher = stronger stabilization (binding)
# Conditions in all cases: 12.5 µM; protein concentration 2 µM
# [1] = system: LOC_OS01G57100-cb003
# Method in brief: (§1)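 Purified, E. coli-expressed rice kinase domain constructs were tested by differential scanning fluorimetry in 96-well plates: 19.5 μl of 2 μM kinase in 100 mM potassium phosphate pH 7.5, 150 mM NaCl, 10% glycerol, 5 × SYPRO Orange, plus compound in DMSO. Fluorescence was read from 25°C to 95°C at 0.05°C/s. Melting temperatures came from Boltzmann fits, and the shift is the triplicate mean relative to protein with DMSO alone.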
# [2] = system: LOC_OS01G60330-cb001
# Method in brief: as §1
# [3] = system: LOC_OS01G60700-cb002
# Method in brief: as §1
# [4] = system: LOC_OS01G63280-cb003
# Method in brief: as §1
# [5] = system: LOC_OS01G67340-cb003
# Method in brief: as §1
# [6] = system: LOC_OS02G07810-cb001
# Method in brief: as §1
# [7] = system: LOC_OS02G08530-cb003
# Method in brief: as §1
# [8] = system: LOC_OS02G14120-cb001
# Method in brief: as §1
# [9] = system: LOC_OS02G17970-cb001
# Method in brief: as §1
# [10] = system: LOC_OS01G70970-cb002
# Method in brief: as §1
SMILES,thermal shift delta Tm [1] [°C],thermal shift delta Tm [2] [°C],thermal shift delta Tm [3] [°C],thermal shift delta Tm [4] [°C],thermal shift delta Tm [5] [°C],thermal shift delta Tm [6] [°C],thermal shift delta Tm [7] [°C],thermal shift delta Tm [8] [°C],thermal shift delta Tm [9] [°C],thermal shift delta Tm [10] [°C]
Cn1sc(=O)n(Cc2ccccc2)c1=O,3.29,-0.15,2.66,1.02,-1.31,2.24,-1.23,-0.52,1.81,
CS(=O)(=O)CCNCc1ccc(-c2ccc3ncnc(Nc4ccc(OCc5cccc(F)c5)c(Cl)c4)c3c2)o1 [Lapatinib],3.37,6.75,1.03,,1.58,1.88,1.24,0.15,1.82,1.28
CCOc1cc(C(=O)N2CCC(N3CCN(C)CC3)CC2)ccc1Nc1ncc2c(n1)N(C1CCCC1)c1ccccc1C(=O)N2C,1.18,1.19,0.58,-0.25,0.42,0.06,0.54,-0.51,-0.43,0.05
COc1cc2ncnc(Oc3cccc(NC(=O)Nc4cc(C(C)(C)C(F)(F)F)on4)c3)c2cc1OC,1.91,0.64,0.86,1.66,0.78,0.77,1.04,1.43,0.45,0.38
O=C(NC(NC(=S)Nc1ccc(F)c([N+](=O)[O-])c1)C(Cl)(Cl)Cl)C(c1ccccc1)c1ccccc1 (stereo unspecified),4.28,8.97,3.48,,0.17,3.38,2.71,2.37,3.46,1.86
Oc1c2ccccc2c2c3c(cccc13)N=N2,1.83,9.76,1.18,2.18,6.47,1.65,3.38,5.57,0.82,6.02
Cc1cc(O)c2c(c1)C(=O)c1cccc(O)c1C2=O [Chrysophanic Acid],5.05,0.02,0.52,,,0.6,-0.63,-2.71,1.94,-3.4
O=C(O[C@@H]1Cc2c(O)cc(O)cc2O[C@@H]1c1cc(O)c(O)c(O)c1)c1cc(O)c(O)c(O)c1 [(-)-Epigallocatechin Gallate],13.4,0.66,-5.2,,1,3.56,-2.15,0.07,,-0.02
CC(C)(C)c1cc(/C=C(\C#N)C(N)=S)cc(C(C)(C)C)c1O [Tyrphostin AG 879],5.01,3.04,4.7,,,2.55,2.78,4.98,3.25,2.23
O=C(Nc1cccc(Nc2ncc(Br)c(NCCc3cnc[nH]3)n2)c1)N1CCCC1,1.45,12.3,0.44,0.73,2,0.15,2.7,10.6,0.3,9.39
COC(=O)Nc1ccc(-c2nc(N3CCOCC3)c3cnn(C4CCN(C(=O)OC)CC4)c3n2)cc1,2.22,0.77,0.54,0.41,0.13,0.91,0.58,-0.24,0.43,0.2
